Results taken from PubChem BioAssay (Tox21).
Results filed as inconclusive are left out. Active and inactive are the calls of the source. Calls come from the whole dose curve; as a rule, active = well fitted activation curve with a large enough effect in the repeat runs; inconclusive = weak or mixed curves; inactive = flat fitted curve, though single readings scatter.

Test: A CellTox Green Cytotoxicity Assay to monitor cytotoxicity in HepG2 cells - 8 hour (AID 1224890); note: nearly all actives have a fitted effect of over 45% in size
Details: CellTox Green fluorescence; series mostly up to 76.8 µM; cytotoxicity increase: at the top concentration
Summary of the method: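 Read-out is fluorescence of a cyanine dye excluded from live cells that stains DNA of dead HepG2 cells, with signal proportional to cytotoxicity. Plates were read at 0, 8, 16, 24, 32 and 40 h after compound addition.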
% is set by controls: 0 for no effect and ±100 for the full control effect.

Compound | cytotoxicity increase
CCCCCCOc1ccc(N)cc1 | 14.5% (inactive)
CC1=NN(c2cc(Cl)c(S(=O)(=O)O)cc2Cl)C(=O)C1N=Nc1ccc(S(=O)(=O)O)cc1 (stereo unspecified) | -3.83% (inactive)
CCC1(C)NC(=O)NC1=O (stereo unspecified) | -1.3% (inactive)
CCCCCCCCc1ccc(S(=O)(=O)O)cc1 | 13.3% (inactive)
Oc1ccccc1C=NCc1ccccc1 | 6.2% [at 35.3 µM] (inactive)
C=CCCCCCCCCO | 18% (inactive)
Clc1cccc(-c2cc(Cl)cc(Cl)c2)c1 | 14.7% (inactive)
CCCCOc1cc(C(=O)NCCN(CC)CC)c2ccccc2n1 | 0.0587% [at 35.3 µM] (inactive)
CCCCNc1ccc(C(=O)OCCN(CC)CC)cc1 | 3.38% [at 35.3 µM] (inactive)
COC(=O)/C=C(/C)N | 1.89% [at 35.3 µM] (inactive)
CC(C)C(=O)OCC(C)(C)C(O)C(C)C (stereo unspecified) | -4.7% (inactive)
NCCCN1CCN(CCCN)CC1 | -8.13% (inactive)
CC[C@H]1CC[C@H](NCc2cc3c(cc2OC)[C@H]2C[C@H]2C(=O)N3C)[C@H](c2ccccc2)N1 | 14.1% (inactive)
CCN(CC)CCNC(=O)COc1ccc(Cl)cc1 | -2.25% [at 35.3 µM] (inactive)
CCC(=O)c1ccc2c(c1)N(CCCN(C)C)c1ccccc1S2 | 1.7% [at 35.3 µM] (inactive)
CN(C)C(=O)NC1(c2ccccc2)CCN(CCC[C@]2(c3ccc(Cl)c(Cl)c3)CCCN(C(=O)c3ccccc3)C2)CC1 | 9.35% [at 15.8 µM] (inactive)
CN1CCN(C2=Nc3ccccc3Oc3ccc(Cl)cc32)CC1 | 0.0462% [at 35.3 µM] (inactive)
CCOc1ccc(NS(=O)(=O)c2ccc(N)cc2)nn1 | 2.09% [at 35.3 µM] (inactive)
CCN(CC)CCOc1ccc(Cc2ccccc2)cc1 | 23.8% [at 35.3 µM] (inactive)
CCCN(CCC)C(=O)C(CCC(=O)O)NC(=O)c1ccccc1 (stereo unspecified) | -4.47% [at 35.3 µM] (inactive)
CN(CCCN1c2ccccc2CCc2ccccc21)CC(=O)c1ccc(Cl)cc1 | 14.3% [at 35.3 µM] (inactive)
